This passage reports inhibition results from PubChem BioAssay AID743397 (Broad Institute, 2014).

Screen size: about 340,000 compounds; about 330 (0.097%) were called active. Many of the other results were omitted from the sample, so actives are more common in it than they were. Values without a mark were called inactive.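 Rule for the calls: active = mean replicate inhibition of at least 30% and at least 1% of replicates passing that level; inconclusive = only one of the two criteria is met; inactive = neither criterion is met.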

For orientation: inhibition means the relative decrease from the control value, in per cent.

The assay concerns Voltage-dependent L-type calcium channel subunit alpha-1D (CaV1.3) ICDI/IQ interaction. Nature of the assay: Primary screen for inhibitors of IQ motif and Ca2+-dependent inactivation inhibitor domain binding in CACNA1D, Förster resonance energy transfer in living cells, single-concentration test (AID 743397).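 Note: 0% = median of the neutral control wells.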 Conditions: HEK cells, CFP/YFP FRET ICDI-IQ, plate reader, 10 min; at 12.3 µM; active compounds read high; percent FRET-ratio fall versus neutral wells.
For the compound `COCCCn1c(C(=O)NC2CCCCC2)cc2c(=O)n3cccc(C)c3nc21`, the inhibition is -7.34%.
As to `CC(=O)C1=C(C)N(Cc2ccc(Cl)cc2)C(=S)NC1c1ccc(F)cc1` (configuration not stated), the inhibition was -2.53%.
As for `Nc1[nH]c(C(=O)c2ccccc2)c(-c2ccc(Cl)cc2Cl)c1C(=O)c1ccccc1`, the inhibition is -17.7%.
Consider `CCCCc1c(-c2ccc(Br)cc2)ncn1CCc1ccccc1OC`, for which the inhibition was -9.97%.
The value for `COC(=O)C1=C(C)N(Cc2cccc(C(F)(F)F)c2)C(=NCc2ccccc2)NC1c1ccccc1C(F)(F)F` (configuration not stated) was -1.85%.
The value for `COC(=O)[C@]12C[C@H](CC(=O)NCc3cccc(C(F)(F)F)c3)C(=O)N(Cc3ccc4c(c3)OCO4)C1=C[C@H](COCc1ccccc1)O[C@@H]2C` was -9.09%; that for `COC(=O)C1=C(C)N(Cc2ccccc2C(F)(F)F)C(=NCC2CC2)NC1c1cccc(Cl)c1` (configuration not stated) was -11.5%.
Turning to `O=S(=O)(c1cccs1)N1CCCc2nc(-c3ccc(Br)cc3)ccc21`, the inhibition is -8.65%.
Under `COCc1cc(N2CCN(C(=O)OC(C)(C)C)C[C@@H]2C)ccc1N1CCN(Cc2ccccc2)[C@H](C)C1` stands -8.69%.
The value for `CCOc1ccc(C2C3=C(CCCC3=O)N(CC(=O)O)C3=C2C(=O)CCC3)cc1` was -13.8%; that for `Cc1nc2c(OCc3ccc(Cl)cc3Cl)cccn2c1N(C)CC1CC1` was -6.39%; that for `COC(=O)c1c(-c2ccc(OC)cc2)c2c(c3c4cc(OC)ccc4n(S(=O)(=O)c4ccc(F)cc4)c13)C(=O)N(C)C2` was -5.34%.
Under `C[C@@H](CN1C2=NC[C@@H](Cc3ccccc3)N2C[C@H]1Cc1ccc(O)cc1)NC(=O)CCC1CCCCC1` stands -5.25%; under `COc1cccc(CNC(=O)[C@H]2CCCN2C(=O)[C@H]2CCCN2C(=O)c2ccc(F)cc2)c1`, -5.95%; under `CCCCCCCCCOC1OC(CO)C(O)C(O)C1NC(C)=O` (configuration not stated), -5.79%.
In the case of `COc1ccc(CNS(=O)(=O)c2cc(Br)ccc2Br)cc1`, the inhibition was -5.62%.
For the compound `Cc1ccc(C)c(N2C(=O)CS/C2=N\NC(=O)c2ccccc2Cl)c1`, the inhibition is -8.17%.
The value for `CCOCCCNc1c(CC)c(C)c(C#N)c2nc3ccccc3n12` was 61% (active); that for `Cc1nc2c(OCc3ccc(Cl)cc3)cccn2c1N(C)Cc1cccs1` was -6.54%.
Under `COC(=O)c1ccc2ccccc2c1OC1OC(CO)C(O)C(O)C1NC(C)=O` (configuration not stated) stands -1.34%; under `O=C(NCc1ccccc1)[C@H]1CCCN1C(=O)[C@H]1CCCN1C(=O)c1cc(F)cc(F)c1`, -8.46%.
For `CC(C)(C)n1nc(C2CC2)c(Br)c1NC(=O)c1ccccc1F`, the inhibition was -11.7%.
Regarding `CCOC(=O)c1oc2c(CN3CCN(CCO)CC3)c(O)c(CC)cc2c(=O)c1-c1nc2ccccc2s1`, the inhibition is 37% (active).
As for `Nc1nc2c(ncn2[C@@H]2O[C@H](C(=O)N[C@@H](Cc3ccccc3)C(=O)NCc3ccccc3)[C@@H](O)[C@H]2O)c(=O)[nH]1`, the inhibition was -5.12%.
Consider `Cc1ccc(NS(=O)(=O)c2cc3c(cc2Br)NC(=O)CO3)cc1C`, for which the inhibition is -4.61%.
For `COC(=O)[C@]12C[C@H](CC(=O)NCc3ccc(OC)c(OC)c3)C(=O)N(Cc3ccccc3)C1=C[C@H](C(C)C)O[C@@H]2C1CC1`, the inhibition was -11.2%.
Under `c1ccc2cc3c(NCCN4CCOCC4)ccnc3cc2c1` stands 147% (active); under `COC(=O)[C@]12C[C@H](CC(=O)NCCc3ccccc3OC)C(=O)N(Cc3ccccc3)C1=C[C@H](C(C)C)O[C@@H]2C1CC1`, -8.67%.
With `O=S1(=O)c2c(cccc2N2CCCC2)O[C@H](COCc2ccccc2)CN1C1CC1`, the inhibition was -7.56%.
For the compound `O=c1[nH]c(-c2ccccc2)cn1C1CCN(Cc2ccc(-c3nc4ccc(F)cc4nc3-c3ccccc3)cc2)CC1`, the inhibition was -6%.
The value for `CCc1ccc(C2=CC(=O)CC(C)(C)C2=O)cc1` was -7.01%; that for `COC(=O)C1=C(C)NC(=S)NC1c1ccc(OC)cc1` (configuration not stated) was -4.39%.
Regarding `COC(=O)[C@]12C[C@H](CC(=O)N3CCN(C(=O)C4CC4)CC3)C(=O)N(Cc3ccc4c(c3)OCO4)C1=C[C@H](C(C)(C)C)O[C@@H]2C`, the inhibition is -7.42%.
Under `O=C(N[C@H](C(=O)N1CCC[C@H]1C(=O)NCCc1ccccc1Cl)c1ccccc1)c1ccccc1` stands -4.64%; under `COC(=O)C1=C(C)N(Cc2ccccc2C(F)(F)F)C(=NCc2ccc(C(F)(F)F)cc2)NC1c1ccc(F)cc1` (configuration not stated), -9.8%.
The value for `C[C@H](O)[C@@H]1CN2CCc3ccc(-c4ccc5c(c4)OCO5)cc3[C@@H]2C[C@@H]1N(C)C(=O)C1CCCCC1` was -2.76%; that for `Brc1ccc(COCCc2cn(Cc3ccccc3)c3ccccc23)cc1` was -2.59%; that for `CN1C(=O)C2CC(O)C(SC3CC4C(=O)N(C)C(=O)C4CC3O)CC2C1=O` (configuration not stated) was -4.52%.
Under `O=C(NS(=O)(=O)c1cccs1)[C@H]1O[C@@H](n2ccc(=O)[nH]c2=O)[C@H](O)[C@@H]1O` stands -3.64%.
Consider `COc1ccccc1CCn1cnc(-c2ccccc2)c1C(C)C`, for which the inhibition is -7.51%.
Under `CC(=O)Nc1ccc(OC(=O)COc2ccc(Br)cc2)cc1` stands -4.58%.
Consider `CC(=O)c1ccc(S(=O)(=O)NCC2CCN(C(=O)C(=O)c3cccs3)CC2)cc1`, for which the inhibition is -7.65%.
The value for `CCOC(=O)c1cccc(NC(=O)C2CCCN(S(=O)(=O)c3cnc[nH]3)C2)c1` (configuration not stated) was -9.58%; that for `COC(=O)Nc1nc2ccc(C(=O)C3CC3)cc2[nH]1` was -11.2%.
Under `COc1ccc(NC(=O)N(C)C[C@@H]2OCCCC[C@@H](C)Oc3ccc(NC(=O)NC4CCCCC4)cc3C(=O)N([C@H](C)CO)C[C@@H]2C)cc1` stands -5.46%; under `CCCCCCCCN1C(=O)[C@@H](CC(=O)NCc2ccc(C)o2)C[C@@]2(C(=O)OC)C1=C[C@H](C(C)(C)C)O[C@@H]2C`, -10.3%; under `OC(c1ccccc1)(c1ccccc1)C1CCN(CCCOc2ccc(-c3ccsc3)cc2)CC1`, -9.67%.
